Assay results from PubChem BioAssay AID651803 (National Center for Advancing Translational Sciences (NCATS), 2012).
Among all 1,200 compounds or so, fewer than 10 were called active. Calls come from the whole dose curve; as a rule, active = well fitted curve in the direction sought with a large enough effect; inconclusive = small, poorly fitted or top-dose-only effect, or another doubt; inactive = no such curve, though single readings can be large or run the other way. Only a sample is shown. Residues, ends and D or L forms follow the SMILES beside them.

molecular target: Transcriptional regulator ERG (Homo sapiens) (UniProt P11308); assay: qHTS for Small Molecule Inhibitors of the ERG Ets/DNA interaction: TR assay against cherry picks; conditions: ERG Ets domain-DNA fluorescence polarization, Texas red probe; series mostly up to 154 µM; activity change, negative = inhibition: at the top concentration; note: % of control where 0% means no effect
From the text: The Ets family of proteins is a family of ~30 conserved transcription factors defined by the presence of an ~85 amino acid domain referred to as the Ets domain, which mediates sequence-specific DNA binding to a core DNA element GGAA/T.The Ets family member ERG has been linked to several neoplasms. […] More extensive studies of the effects of over-expression of ERG in prostate cells have recently been carried out and have shown that over-expression of ERG results in increased invasion. […] We will carry out a high throughout screen to identify inhibitors of the interaction between ERG and DNA using a fluorescence polarization (FP) assay with a His-tagged ERG Ets domain and fluorescently-labeled DNA probes to develop small molecule inhibitors of this interaction as probes to test this hypothesis and lay the groundwork for the development of targeted therapies against ERG. This is the confirmation against the cherry picks in theprimary screening assay. NIH Molecular Libraries Probe Production Network [MLPCN] NIH Chemical Genomics Center [NCGC] Grant: NS066464 PI Name: John Bushweller, University of Virgina
1.5 ul of protein solution (1 uM ERG domain in 300mM KCl, 50mM Tris-HCl, 1mM EDTA, 1mM DTT, pH 7.5); 20 nl Control plate and compound library plate; 1.5 ul mixture of 5 nM Fluorescein-DNA and 100nM Texas-615-DNA solution in same buffer as above solution; measure fluorescence polarization sequentially for fluorescein (Excitation = 480 nm, Emission = 535s, 535p nm) and Texas red (Excitation = 555 nm, Emission = 632s, 632p nm).

Transcriptional regulator ERG (Homo sapiens), sequence (P11308 whole entry, looked up, the tested form may be a part): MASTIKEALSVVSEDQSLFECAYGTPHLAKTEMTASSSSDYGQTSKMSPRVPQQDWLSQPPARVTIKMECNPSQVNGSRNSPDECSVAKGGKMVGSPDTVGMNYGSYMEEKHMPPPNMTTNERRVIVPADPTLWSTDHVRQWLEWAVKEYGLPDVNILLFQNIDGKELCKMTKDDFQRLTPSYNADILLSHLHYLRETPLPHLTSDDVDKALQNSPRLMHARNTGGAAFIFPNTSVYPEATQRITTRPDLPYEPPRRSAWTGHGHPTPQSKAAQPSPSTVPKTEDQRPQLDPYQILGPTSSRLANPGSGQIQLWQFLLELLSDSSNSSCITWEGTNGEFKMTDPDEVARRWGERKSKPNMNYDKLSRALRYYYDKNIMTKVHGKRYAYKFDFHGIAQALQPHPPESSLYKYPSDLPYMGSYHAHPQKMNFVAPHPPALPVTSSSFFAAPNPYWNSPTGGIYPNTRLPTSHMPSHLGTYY

Activity change, negative = inhibition, inactive:
Cc1ccccc1OCc1nnc(SCC(=O)Nc2ccc(N3CCOCC3)c(Cl)c2)n1C -15.8%
O=C(O)c1cc(O)c2c(c1)[C@H]([C@H]1c3cc(C(=O)O)cc(O)c3C(=O)c3c(O[C@@H]4O[C@H](CO)[C@@H](O)[C@H](O)[C@H]4O)cccc31)c1cccc(OC3O[C@H](CO)[C@@H](O)[C@H](O)[C@H]3O)c1C2=O (stereo partly drawn) -12.2%
COc1ccccc1CN(C)C(=O)C(NC(=O)Cc1cccc2ccccc12)C(C)C (stereo not drawn) -0.0885%
O=C(CN1C=NS(=O)(=O)c2ccccc21)Nc1ccc(Br)cc1 -7.5%
Cc1ccc(S(=O)(=O)NCC(=O)N(CC(=O)NCC2CCCO2)c2cccc(F)c2)cc1 (stereo not drawn) -5.86%
Clc1ccc(SCc2nc3ccccc3[nH]2)cc1 -2.08%
CCc1n[nH]c(=S)n1/N=C/c1ccc(N(C)c2ccccc2)cc1 1.89%
CNC(=O)c1cccc(-n2c(C)nc3cccnc32)c1C 13%
Cc1ccc(/C=C2\SC(N3CCCCC3)=NC2=O)cc1 -1.4%
CCc1cccc(NC(=O)C2CCCN(S(=O)(=O)c3ccc4[nH]c(=O)ccc4c3)C2)c1 (stereo not drawn) 0.67%
COc1ccc(-c2ccc(SCC(=O)NCc3ccc4c(c3)OCO4)nn2)cc1OC -14.9%
C=CCn1c(=O)[nH]c2cc(C(=O)N3CC=C(c4ccccc4)CC3)ccc2c1=O 0.0273%
COc1ccccc1CNC(=O)CCNC(=O)C1CCN(S(=O)(=O)c2ccccc2)CC1 -4.44%
Oc1ccc(Nc2ccc3ccccc3c2)cc1 -16%
Cc1ccc(OCC(=O)OCC(=O)c2ccccc2)cc1C 4.59%
CC(C)N1CCC(N2CCN(Cc3cccc4nonc34)CC2CCO)CC1 (stereo not drawn) 6.57%
O=C(O)CNC(=O)/C(=C\c1ccc2c(c1)OCO2)NC(=O)c1ccc(Br)cc1 3.73%
O=C(COc1coc(CN2CCCc3ccccc32)cc1=O)Nc1cccc([N+](=O)[O-])c1 2.41%
COc1cccc(CC2(CO)CCN(S(=O)(=O)N(C)C)CC2)c1 2.59%
CCOc1cc(C2c3c(oc4ccccc4c3=O)C(=O)N2Cc2ccc(OC)cc2)ccc1O (stereo not drawn) -8.68%
Cc1cccc(-c2oc3ccccc3c2-c2ccc3c(c2)OCO3)c1 2.05%
Cc1ncc([N+](=O)[O-])n1CC(=O)N/N=C/c1ccc(F)cc1 -3.78%
Cc1ccc(C(=O)Nc2ccc(C(=O)N/N=C/c3c[nH]c4ccccc34)cc2)cc1 -28.5%
Cc1ccc(/C=C2\Sc3ccccc3C2=O)s1 -2.68%
COc1ccc([C@@H](NC(=O)OC(C)(C)C)C(=O)OC(C)(C)C)cc1 -13.8%
O=c1ccc(-c2ccc(S(=O)(=O)Nc3cccc(Br)c3)o2)n[nH]1 2.8%
Nn1c(Cc2ccccc2)nc2sc3c(c2c1=O)CCC3 5.36%
CCCN(CCC)Cc1c(C(=O)N/N=C/c2cccs2)nnn1-c1nonc1N 1.84%
Cn1c(CNC(=O)CNC(=O)c2ccc(C(C)(C)C)cc2)cc(=O)n(C)c1=O -3.56%
C/C(=N\Nc1ccc(C#N)cc1[N+](=O)[O-])c1ccc(C)o1 0.206%
CC(=O)Nc1ccc(NC(=O)C(C)OC(=O)C2CCN(S(=O)(=O)c3ccc4c(c3)OCCO4)CC2)cc1 (stereo not drawn) 1.51%
CCS(=O)(=O)N1CCC(C(=O)OCC(=O)c2ccc(Br)cc2)CC1 8.14%
Cn1c(SCC(=O)N2CCN(C(=O)c3ccco3)CC2)nnc1-c1ccc(NS(C)(=O)=O)cc1 -9.66%
CCOC(=O)N1CCC(NC(=O)Cc2ccccc2)CC1 1.65%
CC(=O)NC(Cc1ccccc1)C(=O)NC(Cc1ccccc1)C(=O)O (stereo not drawn) (Ac-Phe-Phe-OH; configuration not given here) 8.39%
COc1ccccc1C(=O)Nn1c(-c2cccs2)nc2ccccc2c1=O 2.95%
Cc1c(OC(C(=O)O)c2ccccc2)ccc2c(-c3ccccc3)cc(=O)oc12 (stereo not drawn) 3.4%
COc1cc(C(=O)Cc2nc3ccccc3n2C)cc(OC)c1OC -6.52%
CC(=O)Nc1ccc(NC(=O)Nc2ccc(C)cc2C)cc1 1.3%
CCOc1ccc(N/C(SCc2cccc([N+](=O)[O-])c2)=C(/C#N)C(N)=O)cc1 -6.84%
CC(C)(C)SC(=O)CC1NS(=O)(=O)OC2CCCCC12 (stereo not drawn) 1.13%
Cc1cccn2c(=O)cc(COc3ccc(NC(=O)C(C)C)cc3)nc12 -1.94%
CCc1nnc2c(N3CCN(c4cccc(C(F)(F)F)c4)CC3)nc3ccccc3n12 -11.3%
COC(=O)c1ccc2c(=O)n(CCN3CCOCC3)c(SCC(=O)Nc3ccc(OC)cc3OC)nc2c1 7.16%
COc1ccc(S(=O)(=O)N2CCc3ccccc32)cc1C(=O)N(CC(C)C)C1CCS(=O)(=O)C1 (stereo not drawn) 0.304%
FC(F)(F)COc1cc(-c2nnc(SCc3ccccc3)n2Cc2ccco2)cc(OCC(F)(F)F)n1 -11.3%
N/C(=N\c1nc2ccccc2o1)NC(=O)c1cccc(Br)c1 1.54%
Cc1ccccc1OCC(=O)Nc1ccc2[nH]ncc2c1 -5.59%
CCN1CCN(CCCN(Cc2cccs2)C(=S)Nc2ccccc2C)CC1 -20.8%
Nc1ccc2nc3c(=O)n(CCc4ccccc4)c(=O)[nH]c3nc2c1 38.9%
CCOC(=O)C1=C(C)N(C[C@@H]2CC[C@@H](Cc3ccc(-c4ccccc4)cc3)O2)C(=O)NC1c1ccc([N+](=O)[O-])cc1 (stereo partly drawn) 0.997%
COc1cc(/C=C/C(=O)OCC(=O)NC(=O)NC2CCCCC2C)ccc1OC(F)F (stereo not drawn) 1.76%
O=S(=O)(NCCC1=CCCCC1)c1ccc(OC(F)(F)F)cc1 -22.2%
CCN1C(=O)CSc2ccc(C(=O)NC3CCCCC3)cc21 1.14%
COc1ccc(C2(C(=O)Nc3ccc(OC)cc3OC)CCCC2)cc1 -3.52%
CC1COc2ccccc2N1S(=O)(=O)c1ccc(Cl)cc1 (stereo not drawn) 6.25%
CCOC(=O)C1CCN(C(=O)c2cccc(S(=O)(=O)N3CCCc4ccccc43)c2)CC1 -15.3%
O=C(Nc1cc2c(cc1Cl)-c1ccc([N+](=O)[O-])cc1C2=NO)C(F)(F)F -27.9%
CC(C)C(C(=O)O)N1CCS(=O)(=O)CC1 (stereo not drawn) 4.35%
CCN(CC)c1ccc2cc(-c3nc(-c4cc(OC)c(OC)c(OC)c4)no3)c(=O)oc2c1 9.56%
CCOC(=O)c1ccc(NC(=O)c2cn(-c3ccccc3)nc2-c2ccc(OC)c(OC)c2)cc1 -9.46%
CC(OC(=O)C1CCN(S(=O)(=O)c2ccccc2C(F)(F)F)CC1)C(=O)N(C)Cc1ccccc1 (stereo not drawn) 1.27%
CCOc1ccc(NC(=O)Cc2c(C(=O)O)n(C)c3ccccc23)cc1 5.3%
CN(CC(=O)NC(=O)NC1CCCCC1)CC(=O)Nc1ccc(Cl)cc1 1.09%
NC(=O)Nc1ccc(C(=O)OCC(=O)NC2CCCc3ccccc32)cc1 (stereo not drawn) -13.4%
Cc1ccccc1S(=O)(=O)N(CC(O)CN1C(=O)NC(C)(C)C1=O)c1ccccc1 (stereo not drawn) -2.88%
Cn1cc2c(=O)n(/N=C/c3ccccc3)cnc2n1 4.94%
O=C(O)CN1C(=O)C(=O)N(Cc2ccc(C(F)(F)F)cc2)C1=O -3.42%
Cn1cccc1C(=O)OCC(=O)Nc1ccc2[nH]c(=O)[nH]c2c1 -18.6%
CCC(C)NCCOc1ccc(C)cc1[N+](=O)[O-] (stereo not drawn) 11.8%
CC(C)n1c(SCc2ccccc2F)nc2c1c(=O)n(C)c(=O)n2C -13.1%
CCc1ccc2c(c1)c(=O)c(C(=O)c1ccc(C)cc1)cn2CC(=O)Nc1ccccc1C 2.71%
COc1ccc(C(=O)N2CCc3ccc(NC(=O)c4ccccn4)cc3C2)cc1F -0.766%
CCN(CC(=O)Nc1ccc(N2CCOCC2)cc1)CC(=O)NC(C)(C)C -0.837%
Cc1ccc(C)c(N(CC(=O)NCc2ccco2)C(=O)CNS(=O)(=O)c2ccc(F)cc2)c1 2.79%
O=C(OCC(=O)N1CCN(c2ccccc2)CC1)c1cccc([N+](=O)[O-])c1 -8.8%
O=C(Nc1ccc(NS(=O)(=O)c2ccc([N+](=O)[O-])cc2)cc1)c1ccco1 6.22%
Oc1ccccc1CN1CCCC(N2CCN(c3cccc(C(F)(F)F)c3)CC2)C1 (stereo not drawn) -0.432%
O=C(NNC(=O)c1sccc1-n1cccc1)Nc1ccccc1 11.1%
CCOC(=O)c1c(NC(=O)C(C)Sc2cn(CCNC(=O)c3ccc(OC)c(OC)c3)c3ccccc23)sc2c1CCC2 (stereo not drawn) -9.91%
CC(=O)NCc1ccc(S(=O)(=O)N2CCN(c3ccccn3)CC2)cc1 2.4%
CN(C(=O)COC(=O)c1cc(S(=O)(=O)N2CCOCC2)ccc1F)C1CCS(=O)(=O)C1 (stereo not drawn) 1.52%
Cn1c(SCc2nnc(-c3ccccc3)o2)nc2ccccc21 2.98%
COc1cccc(OC)c1C(=O)Nn1c(-c2cccs2)nc2ccccc2c1=O 1.79%
Cc1cc(C)c2nc(NC(=O)[C@@H](NC(=O)c3cccc(S(=O)(=O)N4CCOCC4)c3)C(C)C)sc2c1 -9.98%
S=C(NCCc1ccccc1)Nc1ccc(Cl)cc1Cl 0.951%
CN(C)Cc1cc2ccccc2c2c1COC2 -13.2%
O=C(NCC1CCN(S(=O)(=O)c2ccccc2)CC1)Nc1ccc(F)cc1 1.59%
O=C1/C(=C/c2cccs2)Sc2ccccc21 14.3%
Cc1ccc(N(CC(=O)NC2CCCC2)C(=O)CNC(=O)c2cccs2)c(C)c1 -7.05%
COc1ccc(N(C(=O)c2snc(C(N)=O)c2N)C(C(=O)NCC2CCCO2)c2ccc3ncccc3c2)cc1OC (stereo not drawn) -0.522%
Cc1ccc(-c2[nH]c(-c3ccc(C(=O)O)cc3)nc2-c2ccccc2)cc1 -7.62%
Cc1ccccc1OCc1nc(-c2ccc(NC(=O)c3ccc4c(c3)OCO4)cc2)no1 10.3%
CCOCCCNCC(=O)Nc1ccc(S(=O)(=O)NC(C)CC)cc1 (stereo not drawn) -4.09%
CC1CCN(C(=O)COC(=O)c2ccc(=O)n(Cc3ccccc3)n2)CC1 8.59%
C=CCN1C(=O)c2ccc(C(=O)Nc3ccccn3)cc2C1=O -1.88%
Cc1cccc(NC(=O)c2cc3ccccc3nc2C)c1 -2.6%
CC(=O)Nc1ccc(S(=O)(=O)N[C@@H](C)C(=O)N2CCN(C/C=C/c3ccccc3)CC2)cc1 -0.505%
